Results from PubChem BioAssay (NCATS).
Records with an inconclusive call do not appear. Active and inactive are the calls of the source. Unless noted, the call rests on the fitted dose curve; in most records, active means well fitted curve in the direction sought with a large enough effect; inconclusive means small, poorly fitted or top-dose-only effect, or another doubt; inactive means no such curve, though single readings can be large; an effect the other way counts as inactive or inconclusive.

Tests used:
[1] = target: Estrogen receptor (Homo sapiens) (UniProt P03372); assay: qHTS assay for small molecule agonists of estrogen receptor alpha signaling (AID 588514; calls by dose curve;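 further: 0% = vehicle only and 100% = reference agonist; nearly all actives have a fitted effect of over 70% in size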)
Chain of Estrogen receptor (Homo sapiens) (P03372 whole entry, looked up): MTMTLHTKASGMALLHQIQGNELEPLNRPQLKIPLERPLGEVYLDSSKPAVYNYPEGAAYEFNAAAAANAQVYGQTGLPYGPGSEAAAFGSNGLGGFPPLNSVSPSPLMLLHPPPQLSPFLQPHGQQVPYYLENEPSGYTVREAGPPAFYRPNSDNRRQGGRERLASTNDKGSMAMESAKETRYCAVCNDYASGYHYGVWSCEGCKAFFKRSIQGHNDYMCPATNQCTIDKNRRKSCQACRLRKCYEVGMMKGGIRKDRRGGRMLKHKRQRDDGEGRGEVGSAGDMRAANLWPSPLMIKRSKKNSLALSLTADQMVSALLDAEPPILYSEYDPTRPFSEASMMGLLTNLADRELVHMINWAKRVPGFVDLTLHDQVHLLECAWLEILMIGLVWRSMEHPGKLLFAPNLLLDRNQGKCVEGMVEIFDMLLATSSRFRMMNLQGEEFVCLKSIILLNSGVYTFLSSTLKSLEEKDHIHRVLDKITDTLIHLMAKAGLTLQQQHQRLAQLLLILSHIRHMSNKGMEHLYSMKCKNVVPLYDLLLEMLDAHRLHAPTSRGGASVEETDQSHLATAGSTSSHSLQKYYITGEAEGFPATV
Summary of the method: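 ER-alpha-UAS-bla GripTite HEK293 cells, 5000/well in 2% charcoal/dextran-stripped FBS medium, treated with compound titrations 18 h at 37 C. CCF4 beta-lactamase read by fluorescence after 2 h RT; normalised to 20 nM 17-beta-estradiol (100%) and DMSO (0%), Hill fit for EC50 and efficacy.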

[2] = target: Glucocorticoid receptor (Homo sapiens) (UniProt P04150); assay: qHTS assay for small molecule agonists of glucocorticoid receptor signaling (AID 588532; active means well fitted curve in the direction sought with a large enough effect in the signal ratio, with a control signal flat; the % refers to the signal ratio;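 further: 100% = dexamethasone at 0.1 µM and 0% = DMSO only wells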); conditions: HeLa MMTV-bla, beta-lactamase ratio, agonist, 18 h; stronger effect = higher value; percent of dexamethasone control, DMSO zero
Chain of Glucocorticoid receptor (Homo sapiens) (P04150 whole entry, looked up): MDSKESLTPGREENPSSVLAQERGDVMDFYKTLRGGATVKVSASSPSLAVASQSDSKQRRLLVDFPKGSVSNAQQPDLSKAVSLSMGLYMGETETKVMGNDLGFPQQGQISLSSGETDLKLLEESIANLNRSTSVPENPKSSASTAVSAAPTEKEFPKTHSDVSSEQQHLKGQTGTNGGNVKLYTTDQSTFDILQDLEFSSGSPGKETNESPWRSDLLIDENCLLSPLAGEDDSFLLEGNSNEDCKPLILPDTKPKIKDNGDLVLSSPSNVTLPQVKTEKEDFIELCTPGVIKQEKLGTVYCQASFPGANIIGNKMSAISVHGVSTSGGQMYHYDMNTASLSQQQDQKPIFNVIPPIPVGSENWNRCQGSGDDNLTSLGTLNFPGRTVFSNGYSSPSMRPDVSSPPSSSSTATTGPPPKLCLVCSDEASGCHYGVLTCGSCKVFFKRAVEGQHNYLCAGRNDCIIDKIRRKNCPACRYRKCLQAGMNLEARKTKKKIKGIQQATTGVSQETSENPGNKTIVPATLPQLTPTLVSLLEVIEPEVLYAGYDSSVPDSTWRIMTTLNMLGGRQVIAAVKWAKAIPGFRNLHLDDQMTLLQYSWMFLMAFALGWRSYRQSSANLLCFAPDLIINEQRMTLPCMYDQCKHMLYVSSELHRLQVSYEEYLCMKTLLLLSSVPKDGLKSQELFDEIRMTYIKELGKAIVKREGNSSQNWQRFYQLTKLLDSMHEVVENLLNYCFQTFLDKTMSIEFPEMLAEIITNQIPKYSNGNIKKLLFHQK
Summary of the method: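 MMTV-bla HeLa beta-lactamase reporter cells in 1% charcoal/dextran FBS medium, compounds up to 92 uM for 18 h at 37 C, CCF4 readout; normalized to 0.1 uM dexamethasone (100%), EC50 and efficacy from Hill fits.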

[3] = target: Glucocorticoid receptor (Homo sapiens) (UniProt P04150); assay: qHTS assay for small molecule antagonists of glucocorticoid receptor signaling (AID 588533; active means well fitted inhibition curve with a large enough effect in the signal ratio, with a control signal flat, not every such curve was filed as active; the % refers to the signal ratio;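 further: cells stimulated with 2 nM dexamethasone as agonist; on the % scale 0 is the no-effect control and ±100 the full control effect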)
Summary of the method: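 Antagonist-mode qHTS: compound titrations added to GRE-bla HeLa cells, then dexamethasone 2 nM final; 18 h, 37 C. CCF4 FRET fluorescence normalized to dexamethasone and DMSO; IC50 from Hill fit.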

[4] = qHTS assay for small molecule antagonists of peroxisome proliferator-activated receptor delta signaling (AID 588535); conditions: HEK293T PPARd-UAS-bla, beta-lactamase FRET ratio, 18 h; 460 nm channel;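 further: cells co-treated with a PPAR-delta agonist as stimulator during compound exposure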
Summary of the method: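 Antagonist-mode beta-lactamase reporter (GeneBLAzer PPAR-delta-UAS-bla) in HEK293T cells, 2% charcoal/dextran FBS, 4000 cells/well. Compound titrations, 18 h at 37 C; CCF4 ratio read, IC50 and efficacy from Hill fits.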

[5] = target: Peroxisome proliferator-activated receptor gamma (Homo sapiens) (UniProt P37231); assay: qHTS assay for small molecule agonists of peroxisome proliferator-activated receptor gamma signaling (AID 588536; active means well fitted curve in the direction sought with a large enough effect in the signal ratio, with a control signal flat, not every such curve was filed as active; the % refers to the signal ratio;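 further: 0% = DMSO basal wells and 100% = rosiglitazone at 2 µM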)
Chain of Peroxisome proliferator-activated receptor gamma (Homo sapiens) (P37231 whole entry, looked up): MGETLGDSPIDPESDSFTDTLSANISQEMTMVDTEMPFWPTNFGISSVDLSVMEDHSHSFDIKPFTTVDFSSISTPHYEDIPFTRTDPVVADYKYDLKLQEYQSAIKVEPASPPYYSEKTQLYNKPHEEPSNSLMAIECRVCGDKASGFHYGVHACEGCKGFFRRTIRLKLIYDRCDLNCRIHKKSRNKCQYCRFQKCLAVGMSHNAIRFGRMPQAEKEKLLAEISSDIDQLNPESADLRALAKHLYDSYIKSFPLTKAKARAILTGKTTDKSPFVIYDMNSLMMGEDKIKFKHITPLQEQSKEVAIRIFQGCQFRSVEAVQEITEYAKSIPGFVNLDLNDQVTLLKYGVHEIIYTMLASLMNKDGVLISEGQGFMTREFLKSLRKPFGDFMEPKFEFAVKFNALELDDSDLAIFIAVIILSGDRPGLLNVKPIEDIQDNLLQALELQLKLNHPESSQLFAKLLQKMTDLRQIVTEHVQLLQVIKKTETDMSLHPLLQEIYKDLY
Summary of the method: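 GeneBLAzer PPAR-gamma-UAS-bla HEK293 cells in 1% charcoal/dextran-treated FBS medium were treated 16 h at 37 C with compounds. Beta-lactamase activity was read by CCF4 ratio (460/530 nm). Response was normalized to 2 uM rosiglitazone (100%) and DMSO, then Hill-fitted for EC50 and efficacy.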

[6] = target: Vitamin D3 receptor (Homo sapiens) (UniProt P11473); assay: qHTS assay for small molecule agonists of vitamin D receptor signaling (AID 588543; calls by dose curve;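 further: 0% = DMSO basal and 100% = reference agonist control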)
Chain of Vitamin D3 receptor (Homo sapiens) (P11473 whole entry, looked up): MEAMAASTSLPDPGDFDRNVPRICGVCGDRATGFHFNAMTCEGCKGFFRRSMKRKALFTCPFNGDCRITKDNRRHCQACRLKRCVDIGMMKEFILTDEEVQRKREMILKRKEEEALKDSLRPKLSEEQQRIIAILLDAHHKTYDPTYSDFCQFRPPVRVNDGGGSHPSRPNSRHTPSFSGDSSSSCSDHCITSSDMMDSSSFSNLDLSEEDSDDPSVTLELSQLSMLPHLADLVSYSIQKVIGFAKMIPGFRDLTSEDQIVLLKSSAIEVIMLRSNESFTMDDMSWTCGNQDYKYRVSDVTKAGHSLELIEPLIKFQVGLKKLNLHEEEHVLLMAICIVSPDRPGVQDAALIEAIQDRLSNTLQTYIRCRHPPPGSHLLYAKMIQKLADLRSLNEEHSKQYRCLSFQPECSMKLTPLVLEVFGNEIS
Summary of the method: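 β-lactamase reporter, VDR-UAS-bla HEK293T, agonist mode. Cells plated 5 h at 37 °C, compound titration 16 h at 37 °C, CCF4 dye 2 h RT, ratio 460/530 nm. Hill fit → EC50, efficacy vs 50 nM 1α,25-(OH)2D3.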

[7] = qHTS assay for small molecule agonists of retinoid X receptor alpha signaling (AID 588544; calls by dose curve;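 on activation: 0% = DMSO basal wells and 100% = reference agonist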); conditions: HEK293T RXRa-UAS-bla, beta-lactamase reporter, 18 h; 530 nm emission
[8] = target: Retinoic acid receptor RXR-alpha (Homo sapiens) (UniProt P19793); assay: as above
Chain of Retinoic acid receptor RXR-alpha (Homo sapiens) (P19793 whole entry, looked up): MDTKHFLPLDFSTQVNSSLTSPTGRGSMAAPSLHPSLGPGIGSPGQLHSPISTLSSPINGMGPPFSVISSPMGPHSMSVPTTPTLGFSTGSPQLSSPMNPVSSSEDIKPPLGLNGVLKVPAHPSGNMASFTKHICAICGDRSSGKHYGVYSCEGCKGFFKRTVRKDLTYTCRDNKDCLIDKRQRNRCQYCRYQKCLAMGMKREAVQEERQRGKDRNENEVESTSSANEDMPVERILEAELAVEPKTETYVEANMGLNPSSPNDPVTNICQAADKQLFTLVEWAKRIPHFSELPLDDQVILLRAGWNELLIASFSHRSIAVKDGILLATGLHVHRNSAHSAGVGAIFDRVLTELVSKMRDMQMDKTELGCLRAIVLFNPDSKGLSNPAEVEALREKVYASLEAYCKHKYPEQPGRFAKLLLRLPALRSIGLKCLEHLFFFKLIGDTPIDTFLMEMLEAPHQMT

[9] = target: Thyroid hormone receptor beta (Homo sapiens) (UniProt P10828); assay: qHTS assay for small molecule agonists of thyroid hormone receptor beta signaling (AID 588545; calls by dose curve;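 further: 0% = DMSO only and 100% = 10 nM T3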)
Chain of Thyroid hormone receptor beta (Homo sapiens) (P10828 whole entry, looked up): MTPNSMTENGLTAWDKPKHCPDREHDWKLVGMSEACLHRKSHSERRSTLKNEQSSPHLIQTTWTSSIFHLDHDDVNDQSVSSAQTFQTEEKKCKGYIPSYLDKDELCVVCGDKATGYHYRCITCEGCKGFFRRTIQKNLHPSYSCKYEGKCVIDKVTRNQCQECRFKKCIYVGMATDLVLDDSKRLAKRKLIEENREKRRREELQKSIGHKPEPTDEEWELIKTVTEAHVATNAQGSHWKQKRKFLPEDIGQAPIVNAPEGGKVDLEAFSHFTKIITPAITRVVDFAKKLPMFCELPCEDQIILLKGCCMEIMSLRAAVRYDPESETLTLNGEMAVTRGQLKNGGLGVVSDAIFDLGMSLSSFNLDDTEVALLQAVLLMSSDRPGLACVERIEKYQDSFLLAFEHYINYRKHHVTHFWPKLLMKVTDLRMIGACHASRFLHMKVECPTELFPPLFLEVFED
Summary of the method: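 Compounds were tested as agonists in TR-UAS-bla-GripTite HEK 293 cells. After 18 hrs at 37 C, CCF4 substrate was added and fluorescence read after 2 hrs at room temperature.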

[10] = qHTS assay for small molecule antagonists of retinoid X receptor alpha signaling (AID 588546; active means well fitted inhibition curve with a large enough effect in the signal ratio, with a control signal flat, not every such curve was filed as active; the % refers to the signal ratio;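 further: cells stimulated with 9-cis-retinoic acid as agonist; on the % scale 0 is the no-effect control and ±100 the full control effect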); conditions: HEK293T RXRa-UAS-bla, beta-lactamase ratio, antagonist mode; measured here: W530 green channel, cytotoxicity proxy
Summary of the method: (§1)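 Beta-lactamase reporter inhibition, read as CCF4 fluorescence ratio (ex 405, em 460/530 nm) after 2 h at RT. HEK293T UAS-bla cells, 2500/well, were stimulated with 9-cis-RA at 500 or 100 nM final alongside test compound for 18 h at 37 C.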

[11] = target: Retinoic acid receptor RXR-alpha (Homo sapiens) (UniProt P19793); assay: as above; conditions: HEK293T RXRa-UAS-bla, beta-lactamase ratio, antagonist mode
Summary of the method: as §1

[12] = target: Thyroid hormone receptor beta (Homo sapiens) (UniProt P10828); assay: qHTS assay for small molecule antagonists of thyroid hormone receptor beta signaling (AID 588547; active means well fitted inhibition curve with a large enough effect in the signal ratio, with a control signal flat, not every such curve was filed as active; the % refers to the signal ratio;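 further: cells stimulated with 0.4 nM T3 agonist during compound exposure; series mostly up to about 77 µM; on the % scale 0 is the no-effect control and ±100 the full control effect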); conditions: TR-UAS-bla HEK293, beta-lactamase ratio, antagonist mode, 18 h
Summary of the method: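 TR-UAS-bla GripTite HEK293 cells in 2% charcoal/dextran FBS medium; compounds 0.59 nM to 92 uM with T3 at 0.4nM final, 18 h at 37 C. Beta-lactamase read by CCF4 fluorescence (460/530 nm); Hill fits gave IC50 and efficacy.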

[13] = qHTS assay for environmental chemicals that activate the Aryl hydrocarbon Receptor (AhR) signaling pathway (AID 651777); conditions: 1A2-DRE human hepatoma cells, luciferase, 24 h; activation: stronger effect = higher value; further: % of control where 0% means no effect; nearly all actives have a fitted effect of over 15% in size
Summary of the method: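 Reporter gene assay: hepatoma cells with DRE/CYP1A2-luciferase, 24 hr compound incubation at 37 C, 5% CO2, luminescence after One-Glo (30 min, RT).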

[14] = target: Peroxisome proliferator-activated receptor alpha (Homo sapiens) (UniProt Q07869); assay: qHTS assay for small molecule agonists of the peroxisome proliferator-activated receptor alpha (PPARalpha) signaling pathway (AID 651778); conditions: PathHunter PPARalpha complementation, chemiluminescence, 6 h; max response: stronger effect = higher value; further: % of control where 0% means no effect
Chain of Peroxisome proliferator-activated receptor alpha (Homo sapiens) (Q07869 whole entry, looked up, the tested form may be a part): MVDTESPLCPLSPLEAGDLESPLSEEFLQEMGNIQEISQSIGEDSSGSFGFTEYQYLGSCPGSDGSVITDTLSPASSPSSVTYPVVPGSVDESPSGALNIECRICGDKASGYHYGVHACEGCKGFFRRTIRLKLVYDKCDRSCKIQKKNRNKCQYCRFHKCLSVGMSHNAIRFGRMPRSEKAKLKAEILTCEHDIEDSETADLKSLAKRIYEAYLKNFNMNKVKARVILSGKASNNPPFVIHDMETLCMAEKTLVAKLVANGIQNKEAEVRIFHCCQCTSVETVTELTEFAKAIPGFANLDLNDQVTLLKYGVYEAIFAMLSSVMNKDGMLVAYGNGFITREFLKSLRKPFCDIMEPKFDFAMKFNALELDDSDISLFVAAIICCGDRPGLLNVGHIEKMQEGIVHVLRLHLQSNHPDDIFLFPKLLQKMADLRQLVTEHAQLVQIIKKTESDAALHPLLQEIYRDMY
Summary of the method: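 Enzyme-fragment complementation assay in which ligand-bound PPARalpha translocates and forms an active enzyme that generates chemiluminescence. Cells were plated overnight, exposed to compound for 6 hr at 37 C, and then given detection reagent for 60 min at room temperature.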

[15] = qHTS assay for small molecule agonists of the antioxidant response element (ARE) signaling pathway measured by Nrf2-dependant transcriptional activity (AID 720636; active means well fitted curve in the direction sought with a large enough effect in the repeat runs; an effect the other way counts as inactive or inconclusive;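 further: HepG2 cells with an ARE-driven luciferase reporter; % of control where 0% means no effect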)
Summary of the method: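 Nrf2-dependent transcription is measured in ARE-luc HepG2 cells: compound is applied for 16 hr at 37 C after a 6 hr attachment period, and luciferase activity is quantified by luminescence using ONE-Glo.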

[16] = qHTS assay for small molecule agonists of the antioxidant response element (ARE) signaling pathway measured by Nrf2-dependant transcriptional activity - cell viability counter screen (AID 720653; active means well fitted curve in the direction sought with a large enough effect in the repeat runs; an effect the other way counts as inactive or inconclusive; further: on the % scale 0 is the no-effect control and ±100 the full control effect); conditions: ARE-bla HepG2 viability, CellTiter-Glo ATP luminescence, 16 h; max response: stronger effect = lower value
Summary of the method: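 ARE-bla HepG2 cells treated with compounds for 16 h at 37C; this counter screen measures viability as intracellular ATP by CellTiter-Glo luminescence after 30 min at room temperature.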

[17] = qHTS assay for cell viability of HEK293 cells (AID 743288); conditions: ATP luminescence (CellTiter-Glo), 18 h; max response: stronger effect = lower value; further: on the % scale 0 is the no-effect control and ±100 the full control effect; nearly all actives have a fitted effect of over 50% in size
Summary of the method: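 Environmental chemicals tested in qHTS format against parental HEK293 cells; 18 h treatment, 37 C; read-out ATP luminescence (CellTiter-Glo), 30 min RT development.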

[18] = qHTS assay for cell viability of the p53RE-bla HCT-116 cell line (AID 743292); further: on the % scale 0 is the no-effect control and ±100 the full control effect; nearly all actives have a fitted effect of over 55% in size
Summary of the method: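 ATP-based luminescence, 16 h compound exposure at 37 C, p53RE-bla HCT-116 cells at 4,000/well.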

[19] = target: Nuclear receptor subfamily 1 group I member 2 (Rattus norvegicus) (UniProt Q9R1A7); assay: qHTS assay for small molecule activators of the rat pregnane X receptor (rPXR) signaling pathway (AID 651751; call rule not given here; further: 0% is about no effect); conditions: rPXR reporter cells, luciferase (One-Glo), 24 h
Chain of Nuclear receptor subfamily 1 group I member 2 (Rattus norvegicus) (Q9R1A7 whole entry, looked up): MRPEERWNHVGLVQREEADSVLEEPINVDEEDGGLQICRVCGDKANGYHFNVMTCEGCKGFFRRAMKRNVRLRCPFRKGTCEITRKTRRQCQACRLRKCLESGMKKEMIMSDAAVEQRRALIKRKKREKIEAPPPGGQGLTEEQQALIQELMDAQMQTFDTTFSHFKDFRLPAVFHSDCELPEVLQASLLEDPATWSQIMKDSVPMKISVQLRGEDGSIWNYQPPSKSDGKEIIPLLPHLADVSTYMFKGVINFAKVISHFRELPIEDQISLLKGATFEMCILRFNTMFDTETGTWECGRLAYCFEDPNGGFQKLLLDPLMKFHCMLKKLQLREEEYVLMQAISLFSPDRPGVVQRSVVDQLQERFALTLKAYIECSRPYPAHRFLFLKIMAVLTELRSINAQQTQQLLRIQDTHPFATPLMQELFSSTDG

[20] = qHTS assay for small molecule activators of the human pregnane X receptor (PXR) signaling pathway (AID 720659; call rule not given here; further: 0% is about no effect)

CCCCOCCOCCOC(=O)CCCCC(=O)OCCOCCOCCCC
inactive: Potency [1] | activation [2] -7.36% | Potency [3] | outcome [5] | outcome [6] | Potency [8] | Potency [9] | max response [11] 5.79% | activity change % (negative = inhibition) [12] -12.6% | activation [13] -0.636% | max response [14] 3.34% | Potency [15] | max response [16] -2.75% | max response [17] -4.73% | Potency [18] | max response [19] -6.4%
-1.41%: max response [10]
-9.1%: max response [7]
22.3%: max response [4]

CCO[Si](CCC#N)(OCC)OCC
-13.6%: max response [10]
-7.96%: max response [7]
inactive: Potency [1] | activation [2] 2.23% | Potency [3] | outcome [5] | Potency [8] | Potency [9] | max response [11] -7.94% | activity change % (negative = inhibition) [12] 18.5% | Potency [15] | max response [16] -7.54% | max response [17] -14.2% | Potency [18] | max response [19] -1.9% | outcome [20]

C[C@]12CCC(=O)C=C1CC[C@@H]1[C@@H]2[C@@H](O)C[C@]2(C=O)[C@@H](C(=O)CO)CC[C@@H]12
-18.8%: max response [10]
19.7%: max response [7]
inactive: Potency [1] | outcome [6] | Potency [8] | max response [11] 1.07% | activity change % (negative = inhibition) [12] 7.91% | max response [14] 0.506% | Potency [15] | max response [16] -8.31% | max response [17] -8.63% | Potency [18] | max response [19] -0.971% | outcome [20]

CCc1c(C(=O)O)c(=O)cnn1-c1ccc(Cl)cc1
-1.3%: max response [10]
48.3%: max response [4]
inactive: Potency [1] | Potency [3] | outcome [5] | outcome [6] | Potency [9] | max response [11] 7.37% | activity change % (negative = inhibition) [12] 4.34% | activation [13] 0.0279% | max response [14] 3.7% | Potency [15] | max response [16] -3.97% | max response [17] -15.5% | Potency [18] | max response [19] -1.29% | outcome [20]

CC(C)c1cccc(C(C)C)c1
-9.24%: max response [7]
-5.64%: max response [4]
-3.77%: max response [10]
inactive: Potency [1] | activation [2] -12.5% | outcome [5] | outcome [6] | Potency [8] | Potency [9] | max response [11] -4.2% | activity change % (negative = inhibition) [12] -5.42% | activation [13] 2.18% | max response [14] -1.99% | max response [16] -8.28% | max response [17] -5.18% | Potency [18] | max response [19] -1.81% | outcome [20]

CCCCN(CCCC)CCCC
-9.25%: max response [7]
-19.1%: max response [10]
31.3%: max response [4]
inactive: Potency [1] | activation [2] 8.81% | Potency [3] | Potency [8] | max response [11] 2.35% | activity change % (negative = inhibition) [12] -2.52% | activation [13] -2.43% | max response [14] 3.75% | Potency [15] | max response [16] -5.72% | Potency [18] | max response [19] -4.71% | outcome [20]

C=CCCCCCCCCC=O
inactive: Potency [1] | activation [2] 4.91% | Potency [3] | outcome [5] | outcome [6] | Potency [8] | max response [11] -16.9% | activity change % (negative = inhibition) [12] 19.2% | activation [13] 0.287% | max response [14] -1.39% | Potency [15] | max response [16] 3.17% | max response [17] -14% | Potency [18] | max response [19] -2.8% | outcome [20]
14.1%: max response [4]
-12%: max response [7]
-4.83%: max response [10]

CCCCCC1CCC(=O)O1 (stereo not drawn)
-5.36%: max response [7]
inactive: Potency [1] | activation [2] -5.15% | Potency [3] | outcome [6] | Potency [8] | Potency [9] | max response [11] 2.03% | max response [14] -1.42% | max response [16] 1.26% | max response [17] -7.91% | Potency [18] | max response [19] 2.69% | outcome [20]
31.3%: max response [4]
-5.89%: max response [10]

CCCCCCCC(=O)Oc1c(Br)cc(C#N)cc1Br
inactive: Potency [1] | Potency [3] | outcome [5] | outcome [6] | Potency [8] | Potency [9] | max response [11] -20.9% | activity change % (negative = inhibition) [12] -2.51% | Potency [15] | max response [16] 0.905% | max response [17] -6.14% | Potency [18] | max response [19] -8.28% | outcome [20]
-14.9%: max response [7]
-5.85%: max response [10]

COC(=O)C1CCC(C(=O)OC)CC1 (stereo not drawn)
-4.14%: max response [7]
inactive: Potency [1] | outcome [5] | outcome [6] | Potency [8] | Potency [9] | max response [11] -11.5% | max response [14] 3.84% | Potency [15] | max response [16] 1.5% | max response [17] -13.8% | Potency [18] | max response [19] 2.13%
36.1%: max response [4]
-8.09%: max response [10]

C#CCOC(=O)[C@@H](C)Oc1ccc(Oc2ncc(Cl)cc2F)cc1
-11.8%: max response [7]
inactive: Potency [1] | outcome [5] | outcome [6] | Potency [8] | max response [11] -3.03% | activation [13] -1.36% | max response [14] -0.41% | Potency [15] | max response [16] -3.32% | max response [17] -6.8% | Potency [18] | max response [19] -2.33% | outcome [20]
-4.05%: max response [10]
41.4%: max response [4]

CC(C)OC(=O)c1ccccc1C(=O)OC(C)C
-19.4%: max response [10]
-10.4%: max response [7]
inactive: Potency [1] | activation [2] -6.71% | Potency [3] | outcome [5] | outcome [6] | Potency [8] | max response [11] -1.37% | activation [13] 1.05% | max response [14] -0.635% | Potency [15] | max response [16] 0.0901% | max response [17] -5.59% | Potency [18] | max response [19] 2.54% | outcome [20]

O=S(c1ccc(Cl)cc1)c1cc(Cl)c(Cl)cc1Cl (stereo not drawn)
inactive: Potency [1] | activation [2] 1.68% | outcome [6] | activity change % (negative = inhibition) [12] -2.9% | activation [13] 0.902% | max response [14] -1.31% | max response [16] -25.7% | Potency [18]
14.8%: max response [4]
